# Columns and labels:
# Assay in all cases: DAPPL (digital affinity profiling via proximity ligation, sequencing); 10 mM Tris-HCl pH 7.5, 50 mM NaCl, 1 mM DTT, 4% glycerol, room temperature, 30 min; GST-TFs on glutathione beads, 16-mer random dsDNA library, 0.1% formaldehyde crosslink after washing; high values mean tight binding
# FEV = target: T1, FEV (Homo sapiens, UniProt Q99581 1-238); details: protein: recombinant; tags: N-terminal GST; dsDNA, one strand shown
# T1 sequence: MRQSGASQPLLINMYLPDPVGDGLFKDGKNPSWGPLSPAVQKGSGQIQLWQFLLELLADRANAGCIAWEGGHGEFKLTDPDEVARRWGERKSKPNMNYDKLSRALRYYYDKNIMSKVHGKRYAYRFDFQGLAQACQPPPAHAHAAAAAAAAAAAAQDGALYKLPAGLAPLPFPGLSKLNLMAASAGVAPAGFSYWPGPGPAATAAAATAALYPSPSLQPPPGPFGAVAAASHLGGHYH
# Summary of the method: (§1)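 Binding signal is defined as a hexamer's read frequency for one factor over its frequency for the tag-only sample. To obtain reads, GST-fused human transcription factors were expressed in yeast, captured on glutathione beads, barcoded with DNA and pooled with that sample. Pools met 200 nmole of a 16-mer random double-stranded DNA library in Tris/NaCl/DTT/glycerol buffer for 30 min at room temperature before washing, 0.1% formaldehyde crosslinking, proximity ligation (BsaI/T4 ligase, 1 h, 37 °C), PCR and Illumina NextSeq500 sequencing.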
# ETV5 = ETV5 (Homo sapiens, UniProt P41161 1-510); details: protein: recombinant; tags: N-terminal GST; dsDNA, one strand shown
# Sequence of ETV5 (P41161 whole entry): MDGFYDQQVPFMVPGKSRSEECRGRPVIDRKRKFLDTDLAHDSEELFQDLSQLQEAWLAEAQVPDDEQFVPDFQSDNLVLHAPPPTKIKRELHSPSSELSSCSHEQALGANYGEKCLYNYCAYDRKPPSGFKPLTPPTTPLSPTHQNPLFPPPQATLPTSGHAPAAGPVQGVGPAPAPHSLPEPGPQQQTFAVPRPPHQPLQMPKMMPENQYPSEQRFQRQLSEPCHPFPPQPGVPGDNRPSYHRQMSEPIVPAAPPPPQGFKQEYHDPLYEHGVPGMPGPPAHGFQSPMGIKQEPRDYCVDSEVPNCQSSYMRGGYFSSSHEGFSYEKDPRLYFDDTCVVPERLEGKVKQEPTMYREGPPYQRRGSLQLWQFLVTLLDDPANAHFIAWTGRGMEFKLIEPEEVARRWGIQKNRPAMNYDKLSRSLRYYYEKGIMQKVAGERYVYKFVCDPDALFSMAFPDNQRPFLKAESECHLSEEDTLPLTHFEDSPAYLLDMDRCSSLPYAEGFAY
# Summary of the method: as §1
# HSF1 = HSF1 (Homo sapiens, UniProt Q00613 1-529); details: protein: recombinant; tags: N-terminal GST; chain copies: 3; dsDNA, one strand shown
# Sequence of HSF1 (Q00613 whole entry): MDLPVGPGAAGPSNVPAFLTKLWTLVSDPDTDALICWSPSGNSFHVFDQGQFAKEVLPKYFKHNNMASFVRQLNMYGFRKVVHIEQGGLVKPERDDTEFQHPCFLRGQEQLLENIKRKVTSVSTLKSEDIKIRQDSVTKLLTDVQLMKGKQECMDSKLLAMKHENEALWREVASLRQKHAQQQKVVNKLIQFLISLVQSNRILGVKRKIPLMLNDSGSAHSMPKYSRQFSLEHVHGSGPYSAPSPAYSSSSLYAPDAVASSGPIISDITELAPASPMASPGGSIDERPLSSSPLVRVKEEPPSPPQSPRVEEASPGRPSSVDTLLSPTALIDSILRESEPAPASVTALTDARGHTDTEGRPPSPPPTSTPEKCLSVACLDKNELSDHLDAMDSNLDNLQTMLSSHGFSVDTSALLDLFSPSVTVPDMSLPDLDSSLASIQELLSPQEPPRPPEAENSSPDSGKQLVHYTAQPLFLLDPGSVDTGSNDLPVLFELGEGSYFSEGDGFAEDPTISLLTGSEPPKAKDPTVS
# Summary of the method: as §1
# SPIC = target: T2, SPIC (Homo sapiens, UniProt Q8N5J4 1-248); details: protein: recombinant; tags: N-terminal GST; dsDNA, one strand shown
# T2 sequence: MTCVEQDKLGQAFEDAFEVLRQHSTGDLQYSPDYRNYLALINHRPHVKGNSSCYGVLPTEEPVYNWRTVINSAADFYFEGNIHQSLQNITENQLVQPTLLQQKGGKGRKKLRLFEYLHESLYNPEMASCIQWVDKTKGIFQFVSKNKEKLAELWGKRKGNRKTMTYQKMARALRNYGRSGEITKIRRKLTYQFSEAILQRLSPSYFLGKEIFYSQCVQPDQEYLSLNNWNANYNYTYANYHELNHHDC
# Summary of the method: as §1
# ELF4 = ELF4 (Homo sapiens, UniProt Q99607 1-663); details: protein: recombinant; tags: N-terminal GST; dsDNA, one strand shown
# Sequence of ELF4 (Q99607 whole entry): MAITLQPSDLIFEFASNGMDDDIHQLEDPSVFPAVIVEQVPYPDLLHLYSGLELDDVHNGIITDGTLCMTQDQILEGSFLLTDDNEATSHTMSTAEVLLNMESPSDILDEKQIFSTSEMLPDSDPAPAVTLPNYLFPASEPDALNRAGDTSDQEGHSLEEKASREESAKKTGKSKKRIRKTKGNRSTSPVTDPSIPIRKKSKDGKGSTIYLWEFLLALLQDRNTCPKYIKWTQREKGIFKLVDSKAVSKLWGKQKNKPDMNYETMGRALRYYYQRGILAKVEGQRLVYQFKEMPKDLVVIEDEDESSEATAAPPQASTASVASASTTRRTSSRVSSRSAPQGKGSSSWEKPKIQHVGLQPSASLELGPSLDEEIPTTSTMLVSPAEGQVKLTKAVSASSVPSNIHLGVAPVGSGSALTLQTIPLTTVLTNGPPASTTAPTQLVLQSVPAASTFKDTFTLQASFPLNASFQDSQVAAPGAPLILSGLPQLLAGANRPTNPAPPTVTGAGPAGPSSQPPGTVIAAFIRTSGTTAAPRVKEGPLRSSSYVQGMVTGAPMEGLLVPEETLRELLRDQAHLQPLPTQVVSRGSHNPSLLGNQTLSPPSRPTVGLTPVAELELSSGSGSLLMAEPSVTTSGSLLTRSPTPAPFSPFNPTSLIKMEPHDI
# Summary of the method: as §1
# ELK4 = target: T3, ELK4 (Homo sapiens, UniProt P28324-2 1-405); details: protein: recombinant; tags: N-terminal GST; dsDNA, one strand shown
# T3 sequence: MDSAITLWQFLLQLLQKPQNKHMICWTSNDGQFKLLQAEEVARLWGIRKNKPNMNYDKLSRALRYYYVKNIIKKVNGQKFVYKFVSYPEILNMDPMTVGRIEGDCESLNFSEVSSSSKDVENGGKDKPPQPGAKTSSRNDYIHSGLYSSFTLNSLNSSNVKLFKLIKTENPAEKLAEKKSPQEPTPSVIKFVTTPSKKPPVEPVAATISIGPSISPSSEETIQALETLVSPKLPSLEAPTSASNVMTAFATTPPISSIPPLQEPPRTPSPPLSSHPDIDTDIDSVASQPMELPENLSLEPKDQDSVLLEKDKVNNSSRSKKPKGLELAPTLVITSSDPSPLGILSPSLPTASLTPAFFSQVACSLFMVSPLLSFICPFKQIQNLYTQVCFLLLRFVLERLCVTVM
# Summary of the method: as §1
# ETV2 = target: T4, ETV2 (Homo sapiens, UniProt O00321 1-342); details: protein: recombinant; tags: N-terminal GST; dsDNA, one strand shown
# T4 sequence: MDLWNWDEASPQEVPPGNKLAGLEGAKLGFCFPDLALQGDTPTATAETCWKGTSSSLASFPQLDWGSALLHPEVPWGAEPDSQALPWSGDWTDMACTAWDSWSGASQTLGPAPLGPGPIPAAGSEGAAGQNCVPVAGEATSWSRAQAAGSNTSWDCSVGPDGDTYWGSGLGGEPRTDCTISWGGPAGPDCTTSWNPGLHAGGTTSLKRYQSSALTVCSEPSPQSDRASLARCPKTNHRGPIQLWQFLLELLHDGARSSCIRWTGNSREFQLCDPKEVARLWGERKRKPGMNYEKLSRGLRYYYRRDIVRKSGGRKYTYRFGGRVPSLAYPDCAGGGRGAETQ
# Summary of the method: as §1
# ELF3 = target: T5, ELF3 (Homo sapiens, UniProt P78545 1-371); details: protein: recombinant; tags: N-terminal GST; dsDNA, one strand shown
# T5 sequence: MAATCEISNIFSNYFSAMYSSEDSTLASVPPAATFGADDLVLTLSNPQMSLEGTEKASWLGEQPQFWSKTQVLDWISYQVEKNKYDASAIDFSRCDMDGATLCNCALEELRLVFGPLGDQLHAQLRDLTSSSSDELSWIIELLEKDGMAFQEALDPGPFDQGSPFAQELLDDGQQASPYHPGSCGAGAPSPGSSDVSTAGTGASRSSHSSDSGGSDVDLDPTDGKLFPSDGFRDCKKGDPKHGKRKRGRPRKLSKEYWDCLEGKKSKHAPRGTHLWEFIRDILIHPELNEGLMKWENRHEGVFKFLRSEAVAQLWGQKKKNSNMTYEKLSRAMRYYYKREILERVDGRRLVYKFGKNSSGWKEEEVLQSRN
# Summary of the method: as §1
# CRX = CRX (Homo sapiens, UniProt O43186 1-299); details: protein: recombinant; tags: N-terminal GST; dsDNA, one strand shown
# Sequence of CRX (O43186 whole entry): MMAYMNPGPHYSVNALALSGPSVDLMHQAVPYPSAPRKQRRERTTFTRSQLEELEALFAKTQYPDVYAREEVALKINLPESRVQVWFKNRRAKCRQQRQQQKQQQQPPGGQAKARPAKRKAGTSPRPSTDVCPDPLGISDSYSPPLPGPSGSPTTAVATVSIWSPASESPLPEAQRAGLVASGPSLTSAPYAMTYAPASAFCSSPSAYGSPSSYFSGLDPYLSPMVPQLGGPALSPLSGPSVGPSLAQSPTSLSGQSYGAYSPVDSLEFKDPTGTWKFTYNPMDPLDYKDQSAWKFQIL
# Summary of the method: as §1
# ETV1 = ETV1 (Homo sapiens, UniProt P50549 1-477); details: protein: recombinant; tags: N-terminal GST; dsDNA, one strand shown
# Sequence of ETV1 (P50549 whole entry): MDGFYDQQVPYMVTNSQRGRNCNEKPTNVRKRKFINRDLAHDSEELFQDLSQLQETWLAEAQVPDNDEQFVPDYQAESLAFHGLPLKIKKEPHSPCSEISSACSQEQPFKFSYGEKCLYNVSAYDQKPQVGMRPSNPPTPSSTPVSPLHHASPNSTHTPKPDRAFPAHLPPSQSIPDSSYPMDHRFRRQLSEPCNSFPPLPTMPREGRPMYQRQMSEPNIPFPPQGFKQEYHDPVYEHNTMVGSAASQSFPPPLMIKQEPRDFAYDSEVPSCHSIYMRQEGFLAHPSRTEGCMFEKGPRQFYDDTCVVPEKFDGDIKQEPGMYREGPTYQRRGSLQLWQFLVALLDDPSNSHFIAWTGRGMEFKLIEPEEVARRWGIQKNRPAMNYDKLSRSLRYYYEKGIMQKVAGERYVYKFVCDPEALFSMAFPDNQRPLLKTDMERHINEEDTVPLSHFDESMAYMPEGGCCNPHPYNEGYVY
# Summary of the method: as §1
# ERF = target: T6, ERF (Homo sapiens, UniProt P50548 1-548); details: protein: recombinant; tags: N-terminal GST; dsDNA, one strand shown
# T6 sequence: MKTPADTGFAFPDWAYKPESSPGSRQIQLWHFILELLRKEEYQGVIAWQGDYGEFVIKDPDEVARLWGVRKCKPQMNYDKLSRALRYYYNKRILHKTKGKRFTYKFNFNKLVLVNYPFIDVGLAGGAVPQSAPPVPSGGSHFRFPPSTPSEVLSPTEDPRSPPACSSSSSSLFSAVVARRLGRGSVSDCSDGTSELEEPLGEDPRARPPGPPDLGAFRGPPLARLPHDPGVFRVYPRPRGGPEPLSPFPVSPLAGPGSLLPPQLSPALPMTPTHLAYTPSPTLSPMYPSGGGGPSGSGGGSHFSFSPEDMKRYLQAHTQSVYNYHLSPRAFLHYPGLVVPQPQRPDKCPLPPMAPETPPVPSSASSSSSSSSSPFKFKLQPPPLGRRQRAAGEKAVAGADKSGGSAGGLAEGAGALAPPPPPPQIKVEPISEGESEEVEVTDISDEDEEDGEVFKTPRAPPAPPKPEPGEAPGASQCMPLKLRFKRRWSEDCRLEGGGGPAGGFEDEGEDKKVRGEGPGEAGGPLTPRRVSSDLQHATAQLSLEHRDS
# Summary of the method: as §1
# ETV3L = target: T7, ETV3L (Homo sapiens, UniProt Q6ZN32 1-361); details: protein: recombinant; tags: N-terminal GST; dsDNA, one strand shown
# T7 sequence: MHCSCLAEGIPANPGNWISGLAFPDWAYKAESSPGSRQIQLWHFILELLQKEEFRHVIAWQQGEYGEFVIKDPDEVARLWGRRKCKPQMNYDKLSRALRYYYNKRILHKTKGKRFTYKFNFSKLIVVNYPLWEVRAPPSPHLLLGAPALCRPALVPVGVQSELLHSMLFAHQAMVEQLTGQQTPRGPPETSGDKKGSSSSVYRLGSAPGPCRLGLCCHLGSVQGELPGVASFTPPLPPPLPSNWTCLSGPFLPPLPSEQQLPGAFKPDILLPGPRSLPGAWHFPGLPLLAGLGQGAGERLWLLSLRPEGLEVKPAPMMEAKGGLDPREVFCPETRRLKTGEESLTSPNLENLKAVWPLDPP
# Summary of the method: as §1
# ETS2 = target: T8, ETS2 (Homo sapiens, UniProt P15036 1-469); details: protein: recombinant; tags: N-terminal GST; dsDNA, one strand shown
# T8 sequence: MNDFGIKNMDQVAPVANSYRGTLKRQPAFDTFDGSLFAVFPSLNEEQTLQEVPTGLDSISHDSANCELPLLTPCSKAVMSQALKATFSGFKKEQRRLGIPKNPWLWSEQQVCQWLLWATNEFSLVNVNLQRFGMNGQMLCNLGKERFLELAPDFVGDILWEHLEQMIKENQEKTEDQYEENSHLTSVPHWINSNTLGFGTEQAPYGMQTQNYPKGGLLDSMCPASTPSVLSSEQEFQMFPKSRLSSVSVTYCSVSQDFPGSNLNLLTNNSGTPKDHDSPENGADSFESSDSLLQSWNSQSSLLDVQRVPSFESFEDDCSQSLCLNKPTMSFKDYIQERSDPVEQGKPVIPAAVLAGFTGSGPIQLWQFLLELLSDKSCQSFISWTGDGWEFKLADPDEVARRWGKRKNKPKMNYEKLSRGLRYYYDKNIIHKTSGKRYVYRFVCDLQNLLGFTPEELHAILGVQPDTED
# Summary of the method: as §1
# SPDEF = target: T9, SPDEF (Homo sapiens, UniProt O95238 1-335); details: protein: recombinant; tags: N-terminal GST; dsDNA, one strand shown
# T9 sequence: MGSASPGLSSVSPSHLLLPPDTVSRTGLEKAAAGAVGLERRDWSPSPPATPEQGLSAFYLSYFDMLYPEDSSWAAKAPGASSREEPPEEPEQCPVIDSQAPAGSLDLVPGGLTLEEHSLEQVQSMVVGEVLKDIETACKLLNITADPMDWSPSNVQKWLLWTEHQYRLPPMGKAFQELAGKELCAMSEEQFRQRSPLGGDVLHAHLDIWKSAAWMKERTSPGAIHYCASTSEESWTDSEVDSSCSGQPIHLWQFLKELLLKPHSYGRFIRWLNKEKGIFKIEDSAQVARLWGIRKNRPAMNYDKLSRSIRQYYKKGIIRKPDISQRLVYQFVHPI
# Summary of the method: as §1
# ETV7 = target: T10, ETV7 (Homo sapiens, UniProt Q9Y603 1-341); details: protein: recombinant; tags: N-terminal GST; dsDNA, one strand shown
# T10 sequence: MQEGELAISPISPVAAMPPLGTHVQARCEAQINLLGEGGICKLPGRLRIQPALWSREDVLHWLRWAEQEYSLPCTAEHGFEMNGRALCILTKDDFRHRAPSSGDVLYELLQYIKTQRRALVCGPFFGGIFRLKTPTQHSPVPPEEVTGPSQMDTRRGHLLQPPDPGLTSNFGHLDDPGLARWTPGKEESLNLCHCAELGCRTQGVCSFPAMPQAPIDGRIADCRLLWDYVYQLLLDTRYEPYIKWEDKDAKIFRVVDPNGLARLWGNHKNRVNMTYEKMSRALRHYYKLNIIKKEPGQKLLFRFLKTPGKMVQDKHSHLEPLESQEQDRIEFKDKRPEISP
# Summary of the method: as §1
# ELF5 = target: T11, ELF5 (Homo sapiens, UniProt Q9UKW6-2 1-255); details: protein: recombinant; tags: N-terminal GST; dsDNA, one strand shown
# T11 sequence: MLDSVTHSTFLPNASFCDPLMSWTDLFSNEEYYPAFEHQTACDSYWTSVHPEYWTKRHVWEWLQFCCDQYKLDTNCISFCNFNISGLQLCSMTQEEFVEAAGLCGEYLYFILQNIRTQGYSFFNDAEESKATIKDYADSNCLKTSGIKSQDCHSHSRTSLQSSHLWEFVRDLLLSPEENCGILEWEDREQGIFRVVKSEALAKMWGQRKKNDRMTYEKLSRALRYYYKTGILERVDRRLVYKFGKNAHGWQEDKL
# Summary of the method: as §1
# ETV3 = target: T12, ETV3 (Homo sapiens, UniProt P41162-2 1-143); details: protein: recombinant; tags: N-terminal GST; dsDNA, one strand shown
# T12 sequence: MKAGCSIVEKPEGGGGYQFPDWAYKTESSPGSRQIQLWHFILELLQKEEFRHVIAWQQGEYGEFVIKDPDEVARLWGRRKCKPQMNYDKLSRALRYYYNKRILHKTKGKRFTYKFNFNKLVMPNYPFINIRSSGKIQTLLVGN
# Summary of the method: as §1
# ETV6 = ETV6 (Homo sapiens, UniProt P41212 1-452); details: protein: recombinant; tags: N-terminal GST; dsDNA, one strand shown
# Sequence of ETV6 (P41212 whole entry): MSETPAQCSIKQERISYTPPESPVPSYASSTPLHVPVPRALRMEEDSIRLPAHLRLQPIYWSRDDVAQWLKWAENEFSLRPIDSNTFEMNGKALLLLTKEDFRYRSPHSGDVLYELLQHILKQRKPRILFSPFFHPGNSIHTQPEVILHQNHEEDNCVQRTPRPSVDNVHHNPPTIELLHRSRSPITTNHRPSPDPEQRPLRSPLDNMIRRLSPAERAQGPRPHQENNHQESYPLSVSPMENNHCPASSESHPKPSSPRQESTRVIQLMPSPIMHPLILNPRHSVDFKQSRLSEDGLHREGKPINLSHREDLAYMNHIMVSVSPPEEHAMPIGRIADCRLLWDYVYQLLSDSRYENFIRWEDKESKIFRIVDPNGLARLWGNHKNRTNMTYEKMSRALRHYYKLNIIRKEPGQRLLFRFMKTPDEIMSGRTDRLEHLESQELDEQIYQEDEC
# Summary of the method: as §1
sequence,measurement,setting,value
ACCTGG,binding signal,FEV,"1.17 fold enrichment (6-mer frequency, TF over GST control)"
same,binding signal,ETV5,"1.2 fold enrichment (6-mer frequency, TF over GST control)"
same,binding signal,HSF1,"1.2 fold enrichment (6-mer frequency, TF over GST control)"
same,binding signal,SPIC,"1.18 fold enrichment (6-mer frequency, TF over GST control)"
same,binding signal,ELF4,"1.33 fold enrichment (6-mer frequency, TF over GST control)"
same,binding signal,ELK4,"1.25 fold enrichment (6-mer frequency, TF over GST control)"
same,binding signal,ETV2,"1.35 fold enrichment (6-mer frequency, TF over GST control)"
same,binding signal,ELF3,"1.19 fold enrichment (6-mer frequency, TF over GST control)"
same,binding signal,CRX,"1.14 fold enrichment (6-mer frequency, TF over GST control)"
same,binding signal,ETV1,"1.29 fold enrichment (6-mer frequency, TF over GST control)"
same,binding signal,ERF,"1.17 fold enrichment (6-mer frequency, TF over GST control)"
same,binding signal,ETV3L,"1.33 fold enrichment (6-mer frequency, TF over GST control)"
same,binding signal,ETS2,"1.26 fold enrichment (6-mer frequency, TF over GST control)"
same,binding signal,SPDEF,"1.2 fold enrichment (6-mer frequency, TF over GST control)"
same,binding signal,ETV7,"1.29 fold enrichment (6-mer frequency, TF over GST control)"
same,binding signal,ELF5,"1.19 fold enrichment (6-mer frequency, TF over GST control)"
same,binding signal,ETV3,"1.21 fold enrichment (6-mer frequency, TF over GST control)"
same,binding signal,ETV6,"1.28 fold enrichment (6-mer frequency, TF over GST control)"

# — paper PMC7862700, “An all-to-all approach to the identification of sequence-specific readers for epigenetic DNA modifications on cytosine”
